The campaign covered roughly 320,000 compounds. About 2,200 (0.69%) were called active. The sample holds actives, similar compounds and a random draw of the others, so the mix is not that of the screen. Values without a mark were called inactive. No stated cut-off is given here; in the data, active means inhibition above about 43%; inactive means the rest.
Each compound was assayed against Prolyl endopeptidase-like (Homo sapiens) (UniProt Q4J6C6) (assay: human PREPL activity-probe blockers – biochemical, fluorescence polarization, primary screen (AID 2751;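 further: 0% = enzyme with DMSO and 100% = wells lacking enzyme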)). Details: recombinant PREPL, fluorescence polarization activity-based probe; at 5.96 µM; hits give high values.
Prolyl endopeptidase-like (Homo sapiens), sequence (Q4J6C6 whole entry, looked up): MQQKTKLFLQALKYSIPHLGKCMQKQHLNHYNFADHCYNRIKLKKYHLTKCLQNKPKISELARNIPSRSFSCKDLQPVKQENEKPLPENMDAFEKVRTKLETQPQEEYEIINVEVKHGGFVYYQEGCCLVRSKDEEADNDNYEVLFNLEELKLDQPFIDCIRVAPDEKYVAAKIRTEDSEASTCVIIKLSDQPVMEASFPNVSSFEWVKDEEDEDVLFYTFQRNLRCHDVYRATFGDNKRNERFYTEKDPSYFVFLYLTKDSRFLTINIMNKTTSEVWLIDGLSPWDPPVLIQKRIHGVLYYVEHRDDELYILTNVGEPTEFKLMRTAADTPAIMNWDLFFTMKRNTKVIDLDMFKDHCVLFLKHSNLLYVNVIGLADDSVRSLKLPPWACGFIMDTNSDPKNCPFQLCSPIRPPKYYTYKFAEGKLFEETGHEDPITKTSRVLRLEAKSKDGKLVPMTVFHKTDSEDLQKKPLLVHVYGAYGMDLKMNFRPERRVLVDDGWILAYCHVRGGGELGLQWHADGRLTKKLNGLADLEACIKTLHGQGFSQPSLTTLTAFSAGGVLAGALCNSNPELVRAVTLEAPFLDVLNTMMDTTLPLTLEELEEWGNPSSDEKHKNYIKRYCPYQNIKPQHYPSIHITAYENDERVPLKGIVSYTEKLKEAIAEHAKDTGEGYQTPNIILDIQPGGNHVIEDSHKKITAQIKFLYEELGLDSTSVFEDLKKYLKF

Going from COc1ccc(OC)c(CN2CCN(C(=O)CNC(=O)c3cc(C)cc(C)c3)CC2)c1 to CCC(=O)N1CCN(c2ccccc2NC(=O)COc2cccc(C)c2C)CC1, the inhibition rises from 5.26% to 12.6%.

First: Cn1cnc(S(=O)(=O)Nc2ccc3c(c2)OCCO3)c1
Second: O=C(Nc1ccc2c(c1)OCCO2)C1CCCC1
The inhibition of the first is lower: -9.35% for the first, 0.16% for the second.

First: CC(=O)c1cc(NC(=O)c2ccccc2)c(=O)oc1/C=C/N(C)C
Second: C[C@H](NC(=O)c1ccccc1)C(=O)OCC(=O)c1c[nH]c2ccccc12
The inhibition of the first is higher: 0.73% for the first, -2.69% for the second.

Going from Cc1cccc(N2CCN(C(C)C(=O)N3CCc4ccccc43)CC2)c1C (stereo not drawn) to CC(CC(=O)N1CCN(c2ccccc2)CC1)c1ccccc1 (stereo not drawn), the inhibition falls from 18.7% to -0.94%.

Going from CC1CCC2(CC1)NC(=O)N(Cc1nnc(-c3cccs3)o1)C2=O (stereo not drawn) to O=C(CN1C(=O)NC2(CCCCC2)C1=O)NCCc1c[nH]c2ccccc12, the inhibition falls from 11.6% to 6.75%.

First: CCCNCc1cc(OCC)c(OCC(=O)Nc2ccccc2)cc1Br
Second: Cc1ccccc1OCC(=O)Nc1ccc2c(c1)ncn2C
The inhibition of the first is lower: -9.46% for the first, 8.18% for the second.

First: CCCC(CCC(=O)OC)(C(=O)OCC)c1csc(N)n1 (stereo not drawn)
Second: CCNC(=O)N(CC)C[C@H]1N[C@@](CC)(C(=O)OC)[C@H]2C(=O)N(Cc3ccccc3)C(=O)[C@@H]12
The inhibition of the first is higher: 2.3% for the first, 2.12% for the second.

Compared with C=C(C)CNC(=S)N/N=C/c1ccccc1OCC(=O)O, Cc1ccc(Cn2c(SCC(=O)N/N=C/c3ccccc3OCC(=O)O)nc3ccccc32)cc1 is lower in inhibition: -3.72% for the first, -29% for the second.

Going from O=C(C1CCCN1S(=O)(=O)c1ccc(Br)cc1)N1CCOCC1 (stereo not drawn) to O=C(C1CCCN(S(=O)(=O)c2ccc([N+](=O)[O-])cc2)C1)N1CCCCC1 (stereo not drawn), the inhibition falls from 12.8% to 3.89%.

First: Cc1ccc(C)c(NC(=O)C2Cc3ccccc3CN2C(=O)OCc2ccccc2)c1 (stereo not drawn)
Second: COc1cc(NC(=O)COC(=O)CSc2ccc3ccccc3c2)c(C)cc1[N+](=O)[O-]
The inhibition of the first is lower: -31.7% for the first, 26.5% for the second.

Compared with COc1ccc(C2NC(=O)C(=O)/C2=C(\O)c2ccc(Cl)cc2)cc1OC (stereo not drawn), C=Cn1cc[n+](CC(=O)c2ccc(OC)c(OC)c2)c1 is higher in inhibition: 2.96% for the first, 19.9% for the second.

Compared with C=CCN1C(=O)C(Cc2ccc(OCC)cc2)SC1=Nc1ccc(C(=O)O)cc1 (stereo not drawn), COc1ccc(/C=C(\NC(=O)c2ccc(OCC(C)C)cc2)C(=O)OCc2ccco2)cc1 is higher in inhibition: -7.27% for the first, -0.54% for the second.

First: O=C(Nc1c2c(nn1-c1ccccc1)CS(=O)(=O)C2)C1CCCC1
Second: CCOC(=O)c1cc(C#N)c(N2CCCCC2)nc1-c1ccccc1
The inhibition of the first is higher: 11.5% for the first, -11.5% for the second.

Going from CC1=CC(C)(C)NC(=S)N1c1ccccc1 to Cc1cc(=O)n(C)c(=O)n1CCCNc1ccccc1, the inhibition rises from 0.44% to 2.85%.

Compared with COc1ccc2nc(N3CCCC(O)C3)c(C#N)cc2c1 (stereo not drawn), CCc1nc2ccc(C(=O)N3CCN(c4cccc(Cl)c4)CC3)cc2nc1CC is lower in inhibition: 19.4% for the first, -11.3% for the second.

First: O=C(NCc1ccccc1Cl)C1CCC(CNc2c(N3CCCCC3)c(=O)c2=O)CC1 (stereo not drawn)
Second: CCNc1c(NS(=O)(=O)c2ccc(C3CCCCC3)cc2)c(=O)oc2ccccc12
The inhibition of the first is lower: 0.19% for the first, 10.3% for the second.

First: O=C(c1cccc(F)c1)N1CCN(c2ccc([N+](=O)[O-])c(N3CCCCC3)c2)CC1
Second: O=C(c1cncc(Br)c1)N1CCN(c2ccc([N+](=O)[O-])cc2)CC1
The inhibition of the first is lower: 16.6% for the first, 17.6% for the second.

Compared with O=C(c1cc2cc(F)ccc2[nH]1)N1CCN(c2ccc(F)cc2)CC1, O=C(Nc1ccc(F)cc1)N1CCN(c2ccc(F)cc2)CC1 is lower in inhibition: 18.5% for the first, 15.1% for the second.

First: O=C(c1ccccc1Oc1ccccc1)N1CCN(c2ccc(F)cc2)CC1
Second: O=C(CCN1C(=O)COc2ccccc21)NCCCN1CCN(c2ccc(F)cc2)CC1
The inhibition of the first is lower: -29.3% for the first, 35.5% for the second.

Compared with O=C(c1ccc(F)cc1)N1CCC(C(=O)N2CCN(S(=O)(=O)c3ccccc3Br)CC2)CC1, O=C(CNC(=O)c1ccc(F)cc1)c1ccccc1 is lower in inhibition: 5.69% for the first, -2.4% for the second.

Compared with COC(=O)C1=CN(c2ccc(F)c(F)c2)C=C(C(=O)OC)C1c1ccc([N+](=O)[O-])cc1, NS(=O)(=O)c1ccc(CNC(=O)c2ccc(Cl)cc2[N+](=O)[O-])cc1 is higher in inhibition: -1.25% for the first, 13.1% for the second.

Going from N#C/C(=C/c1ccc(N2CCOCC2)o1)C(=O)N1CCOCC1 to CS(=O)(=O)N(CC(=O)N1CCOCC1)c1cccc(Cl)c1Cl, the inhibition falls from 7.19% to 1.45%.

Compared with CN(CCc1ccccn1)C1CCCN(S(=O)(=O)c2ccccc2Cl)C1 (stereo not drawn), Cn1c(CCN2CCCC2)nc2cc(NS(=O)(=O)c3ccccc3)ccc21 is lower in inhibition: -0.19% for the first, -19% for the second.

Compared with Cc1cc(Nc2ccccc2)n(C(=O)c2ccc(N)cc2)n1, Nc1ccc(-c2nnc(-c3ccccc3)o2)cc1 is lower in inhibition: 32.7% for the first, 2.86% for the second.

First: CC(NC(=O)COC(=O)Cn1cc(C(F)(F)F)ccc1=O)c1ccccc1 (stereo not drawn)
Second: O=C(Cn1cnc2ccccc2c1=O)NNC(=O)c1ccccc1F
The inhibition of the first is lower: 4.36% for the first, 9.97% for the second.

First: CC(C)Oc1ccc(Oc2ccc(C(F)(F)F)cn2)cc1
Second: CCC(=O)Nc1cc(C(F)(F)F)ccc1N1CCCC1
The inhibition of the first is higher: 14.7% for the first, 8.09% for the second.

Going from Cc1ccc(CN(CC(=O)NCC2CCCO2)S(=O)(=O)c2ccc(C)cc2)cc1 (stereo not drawn) to COc1ccc(CCNC(=O)CN(c2ccccc2)S(C)(=O)=O)cc1, the inhibition rises from -1.14% to 11.1%.

First: COc1ccccc1-c1n[nH]c2c1[C@H](C)CC[C@H]2C(C)C
Second: CCOc1ccccc1C1CC(c2ccccc2)Nc2nc(N)nn21 (stereo not drawn)
The inhibition of the first is lower: -22.4% for the first, 5.16% for the second.

First: COc1ccc(CSc2nnnn2-c2ccc(O)cc2)cc1F
Second: CCOc1ccccc1C1CC(c2ccc(Cl)cc2)Nc2nc(N)nn21 (stereo not drawn)
The inhibition of the first is lower: -18.7% for the first, 24.3% for the second.

Going from Cc1ccc(C23CC4CC(CC(C(=O)NCC(=O)O)(C4)C2)C3)cc1 to CCN(CC(=O)Nc1c(F)cccc1F)C(=O)c1cnc(C)cn1, the inhibition falls from 5.03% to 3.72%.

First: Cc1nn(CC(=O)Nc2ccc3c(c2)nc(CN2CCCCC2)n3C)c(=O)c2ccccc12
Second: O=S(=O)(CCc1nc2ccccc2o1)c1ccc(Cl)cc1
The inhibition of the first is higher: 1.33% for the first, -9.37% for the second.

Compared with CCN1C(=O)/C(=C\N2CCN(c3cccc(Cl)c3)CC2)SC1=S, CCN1C(=O)/C(=C\N2CCOCC2)SC1=S is lower in inhibition: 23.1% for the first, -9.93% for the second.

Compared with O=C(O)CSCc1ccc(C(=O)O)o1, CC(C)(C)OC(=O)C[C@@H]1C/C=C\C[C@@H](CC(=O)N(CCO)Cc2ccccc2)C(=O)N[C@H](Cc2ccccc2)COC1=O is higher in inhibition: 7.09% for the first, 14.3% for the second.

First: N=c1n(Cc2ccc(Cl)cc2)c2ccccc2n1CC(O)c1ccco1 (stereo not drawn)
Second: O=C1N[C@@H](c2ccccc2)COC(=O)[C@H](Cc2ccc(F)cc2)C/C=C\C[C@@H]1CC(=O)N(CCO)Cc1ccccc1
The inhibition of the first is lower: 16.6% for the first, 36% for the second.

Compared with C=C1C2C[C@H](O)C(C)(C)[C@@]2(O)[C@H](O)C[C@]23C[C@@](C)(O)[C@H](CC[C@H]12)[C@H]3O (stereo partly drawn), C#CCOCCOCCOCCNc1nc(N2CCN(C(=O)CCCCCCCCCCNC(=O)[C@H]([C@@H](C)CC)n3cc(CCCCN=C(N)N)nn3)CC2)nc(N2CCN(C(=O)CCCCCCCCCCNC(=O)[C@H](CO)n3cc(CCCSC)nn3)CC2)n1 is higher in inhibition: -4.1% for the first, 29.9% for the second.

Going from CCN(C[C@H]1N[C@@](CC)(C(=O)OC)[C@H]2C(=O)N(Cc3ccccc3)C(=O)[C@@H]12)S(=O)(=O)c1ccccc1 to C#CCOCCOCCOCCNc1nc(N2CCN(C(=O)CCCCCCCCCCNC(=O)[C@H](CCCCN)n3cc(C)nn3)CC2)nc(N2CCN(C(=O)CCCCCCCCCCNC(=O)[C@H](CO)n3cc(CCCSC)nn3)CC2)n1, the inhibition rises from 16.9% to 35.2%.

With Cc1ccc(NS(=O)(=O)c2ccc(N/N=C/c3ccccc3OCC(=O)O)c([N+](=O)[O-])c2)c(C)c1 the inhibition was 49.9% (active).
In the case of CC[N+](C)(CC)CCC[n+]1c(-c2ccccc2)c2cc(N)ccc2c2ccc(N)cc21, the inhibition is reported as 65.2% (active).
In the case of Cc1ccccc1OCC(=O)Nc1ccc(N2CCN(C(=O)C(C)C)CC2)c(Cl)c1, the inhibition is reported as 49.4% (active).
In the case of CCOc1ccc2nc(N3CCCN(C(=O)Nc4ccccc4C)CC3)c(C#N)cc2c1, the inhibition is reported as 43.6% (active).
In the case of O=C(c1cccc(C(=O)N2CCN(c3ccc(F)cc3)CC2)c1)N1CCN(c2ccc(F)cc2)CC1, the inhibition is reported as 62.3% (active).
For O=C(c1cc(C(=O)N2CCN(c3ccc(F)cc3)CC2)cc([N+](=O)[O-])c1)N1CCN(c2ccc(F)cc2)CC1, the inhibition was 43.4% (active).
N#C/C(=C/c1ccc(N2CCCCC2)o1)C(=O)NCCc1c[nH]c2ccccc12 was tested, and the inhibition was 80.7% (active).
For Nc1ccc(Nc2ccccc2)cc1, the inhibition was 94.7% (active).
CNCC[C@H](Oc1ccc(C(F)(F)F)cc1)c1ccccc1 was tested, and the inhibition was 59% (active).
CC(=O)N1CCN(c2ccc(NCc3ccc(C(C)C)cc3)cc2)CC1 was tested, and the inhibition was 66.9% (active).
For Cc1ccc(C2CC(c3cccc(C)c3)n3nc(N)nc3N2)cc1 (stereo not drawn), the inhibition was 54.5% (active).
For Cn1c(CCN2CCCCCC2)nc2cc(NC(=O)Nc3ccccc3)ccc21, the inhibition was 53% (active).
CCN1C(=O)/C(=C\N2CCN(c3ccccc3)CC2)SC1=S was tested, and the inhibition was 49.4% (active).
O=C1N[C@H](Cc2c[nH]c3ccccc23)COC(=O)[C@H](Cc2ccc(F)cc2)C/C=C\C[C@H]1CC(=O)N(CCO)Cc1ccccc1 was tested, and the inhibition was 45.9% (active).
In the case of CN(C)c1ccc(C(CNC(=O)c2ccc(F)cc2)c2c[nH]c3ccccc23)cc1 (stereo not drawn), the inhibition is reported as 55.9% (active).
C#CCOCCOCCOCCNc1nc(N2CCN(C(=O)CCCCCCCCCCNC(=O)Cn3cc(CCCCCN)nn3)CC2)nc(N2CCN(C(=O)CCCCCCCCCCNC(=O)[C@H](CO)n3cc(CCCSC)nn3)CC2)n1 was tested, and the inhibition was 75.8% (active).
